# Measured values: PubChem BioAssay
# Activity calls are given as the source filed them.
# Legend:
# [1] = tested on: Plasmodium falciparum Sir2 (PF13_0152, Sir2A); assay: pfSir2 binders on small-molecule microarrays, primary screen, biochemical, small-molecule microarray, 635 nm fluorescence (AID 1098); conditions: small-molecule microarray binding, fluorescence 635 nm; higher = more signal;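 note: score merges spot fluorescence intensity with its signal-to-noise ratio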
# [2] = small-molecule microarray binders of probe aDKK1, primary screen, biochemical, biotinylated probe, 635/667 nm fluorescence (AID 1099); conditions: higher = more signal;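 note: score merges 667nm spot fluorescence with signal to noise across triplicate slides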
# [3] = small-molecule microarray binders of probe aCHRDL2, primary screen, biochemical, biotinylated probe, 635/667 nm fluorescence (AID 1100); conditions: higher = more signal
# [4] = splicing luciferase reporter signal modulators, primary screen, spliceosome inhibition project, cell-based, HEK293, splice +/- reporter (AID 1101); conditions: luminescence, 24 h, higher = more signal, called active from +8 up or from −8 down;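 note: HEK293 cells carrying a splicing-competent luciferase reporter gene; test concentration not given here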
# [5] = biological target: Fibroblast growth factor 10 (Homo sapiens) (UniProt O15520); assay: FGF10 binders on small-molecule microarrays, primary screen, biochemical, small-molecule microarray, 635 nm fluorescence (AID 1102); conditions: FGF10 binding, fluorescence 635 nm, higher = more signal
# [6] = tested on: glycogen synthase kinase-3 (GSK3A per assay name; protocol says GSK3B); assay: GSK3 binders on small-molecule microarrays, primary screen, biochemical, small-molecule microarray, 635 nm fluorescence, GSK3A (AID 1103); conditions: small-molecule microarray binding, fluorescence 635 nm; higher = more signal; note: the record names both GSK3A and GSK3B
# [7] = biological target: Epidermal growth factor receptor (Homo sapiens) (UniProt P00533); assay: EGFR binders on small-molecule microarrays, primary screen, biochemical, small-molecule microarray, 635 nm fluorescence (AID 1104); conditions: EGFR binding, higher = more signal;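 note: score merges 667 nm emission intensity with spot signal to noise over triplicate slides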
# [8] = biological target: Follistatin-related protein 3 (Homo sapiens) (UniProt O95633); assay: FSTL3 binders on small-molecule microarrays, primary screen, biochemical, small-molecule microarray, 635 nm fluorescence (AID 1105); conditions: FSTL3 binding, higher = more signal;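 note: score merges emission near 667 nm and signal to noise per printed spot across three slides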
# [9] = biological target: Dickkopf-related protein 1 (Homo sapiens) (UniProt O94907); assay: DKK1 binders on small-molecule microarrays, primary screen, biochemical, small-molecule microarray, 635 nm fluorescence scan (AID 1106); conditions: DKK1 binding, higher = more signal;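 note: score merges emission near 667 nm with signal to noise over three replicate slides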
# [10] = tested on: Inhibin beta A chain (activin A); assay: INHBA (activin A) binders on microarrays, primary screen, biochemical, small-molecule microarray, 635 nm fluorescence scan (AID 1107); conditions: small-molecule microarray binding, higher = more signal;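 note: mouse activin A protein probed at 4.33 µg/mL on printed slides; score merges bound-protein fluorescence near 667 nm with spot signal-to-noise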
# [11] = tested on: Human papillomavirus type 1a protein E7 (residues 44-93); assay: HPV1a E7 fragment binders on microarrays, primary screen, biochemical, small-molecule microarray, residues 44-93, 635 nm fluorescence (AID 1108); conditions: small-molecule microarray binding, fluorescence 635 nm; higher = more signal;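 note: E7 fragment applied at 1 µg/mL in TBST for 1 h at 4 C; score combines spot fluorescence with its signal to noise ratio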
# [12] = modulators of HCV replicon luciferase signal, primary screen, HCV replication inhibitor project, Huh7 cells, luciferase reporter (AID 1109); conditions: 48 h, higher = more signal;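 note: huh7 hepatoma cells harbouring a luciferase neomycin HCV replicon reporter; luciferase luminescence as measure of HCV replicon replication; test concentration not given here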
# [13] = biological target: Left-right determination factor 2 (Homo sapiens) (UniProt O00292); assay: LEFTY2 binders on small-molecule microarrays, primary screen, biochemical, small-molecule microarray, 635 nm fluorescence scan (AID 1110); conditions: LEFTY2 binding, higher = more signal
# [14] = biological target: Calmodulin-1 (Homo sapiens) (UniProt P0DP23); assay: CALM1 binders on microarrays, EGTA buffer, profiling panel, biochemical, small-molecule microarray, Cy5-labelled CALM1 (AID 1111); conditions: Cy5-CALM1 binding fluorescence, higher = more signal;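 note: labelled calmodulin applied in Tris saline Tween buffer holding calcium plus EGTA and DTT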
# [15] = biological target: Calmodulin-1 (Homo sapiens) (UniProt P0DP23); assay: calcium-bound CALM1 binders on microarrays, profiling panel, artefact control for SMM control-protein annotation, biochemical, small-molecule microarray, Cy5-labelled CALM1, plus calcium (AID 1112); conditions: Cy5-CALM1 binding fluorescence, higher = more signal;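 note: score merges spot fluorescence with signal to noise from triplicate slides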
# [16] = small-molecule microarray binders of probe aWnt5a, primary screen, biochemical, biotinylated probe, 635/667 nm fluorescence (AID 1113); conditions: higher = more signal;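 note: score merges 667 nm fluorescence intensity with signal-to-noise per printed feature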
# [17] = small-molecule microarray binders of probe aShh, primary screen, biochemical, biotinylated probe, 635/667 nm fluorescence (AID 1114); conditions: higher = more signal;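 note: probe is biotin-labelled aShh protein from a stem cell growth factor screen; measures binding of labelled protein to compounds printed on the slide; score merges feature fluorescence at 667 nm with signal-to-noise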
# [18] = small-molecule microarray binders of probe aNog, primary screen, biochemical, biotinylated probe, 635/667 nm fluorescence (AID 1115); conditions: higher = more signal;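 note: probe is biotinylated aNog protein used at 0.15 µg/mL for 1 h at 4 C; z-score combines 667 nm fluorescence of each spot with its signal to noise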
# [19] = biological target: Torsin-1A-interacting protein 1 (Homo sapiens) (UniProt Q5JTV8); assay: LAP1 binders from COS7 cell lysate, primary screen, small-molecule microarray, 635/667 nm fluorescence (AID 1116); conditions: COS7-hLAP1 lysate binding, 635 nm fluorescence, higher = more signal
# [20] = biological target: Alpha-bungarotoxin (Bungarus multicinctus) (UniProt P60615); assay: alpha-bungarotoxin binders on microarray, profiling panel, artefact control for SMM control protein annotation, biochemical, small-molecule microarray, Alexa647 label, 635/667 nm fluorescence (AID 1117); conditions: alpha-BTX-A647 binding fluorescence, higher = more signal
# Chain of Alpha-bungarotoxin (Bungarus multicinctus) (P60615 whole entry, looked up): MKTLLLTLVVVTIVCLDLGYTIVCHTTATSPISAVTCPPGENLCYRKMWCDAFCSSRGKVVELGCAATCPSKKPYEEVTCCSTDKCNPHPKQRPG
# Chain of Left-right determination factor 2 (Homo sapiens) (O00292 whole entry, looked up): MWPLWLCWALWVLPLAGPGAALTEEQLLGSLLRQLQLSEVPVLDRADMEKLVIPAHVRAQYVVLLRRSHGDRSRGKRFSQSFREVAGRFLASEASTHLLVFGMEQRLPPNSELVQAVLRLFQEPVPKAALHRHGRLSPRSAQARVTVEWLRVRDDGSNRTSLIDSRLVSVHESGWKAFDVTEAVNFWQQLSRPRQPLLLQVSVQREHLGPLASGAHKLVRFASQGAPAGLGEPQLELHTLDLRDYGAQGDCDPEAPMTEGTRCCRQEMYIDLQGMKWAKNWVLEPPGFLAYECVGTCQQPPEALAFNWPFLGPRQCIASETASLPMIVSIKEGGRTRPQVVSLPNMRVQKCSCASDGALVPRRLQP
# Chain of Follistatin-related protein 3 (Homo sapiens) (O95633 whole entry, looked up): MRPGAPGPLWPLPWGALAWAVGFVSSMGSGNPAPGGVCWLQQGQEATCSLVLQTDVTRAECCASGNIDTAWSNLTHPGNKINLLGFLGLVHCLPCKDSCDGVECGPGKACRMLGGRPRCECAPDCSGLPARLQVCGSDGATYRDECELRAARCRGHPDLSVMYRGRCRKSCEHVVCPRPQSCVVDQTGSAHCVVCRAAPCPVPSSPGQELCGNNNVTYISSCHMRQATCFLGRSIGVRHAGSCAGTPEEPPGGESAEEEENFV
# Chain of Torsin-1A-interacting protein 1 (Homo sapiens) (Q5JTV8 whole entry, looked up): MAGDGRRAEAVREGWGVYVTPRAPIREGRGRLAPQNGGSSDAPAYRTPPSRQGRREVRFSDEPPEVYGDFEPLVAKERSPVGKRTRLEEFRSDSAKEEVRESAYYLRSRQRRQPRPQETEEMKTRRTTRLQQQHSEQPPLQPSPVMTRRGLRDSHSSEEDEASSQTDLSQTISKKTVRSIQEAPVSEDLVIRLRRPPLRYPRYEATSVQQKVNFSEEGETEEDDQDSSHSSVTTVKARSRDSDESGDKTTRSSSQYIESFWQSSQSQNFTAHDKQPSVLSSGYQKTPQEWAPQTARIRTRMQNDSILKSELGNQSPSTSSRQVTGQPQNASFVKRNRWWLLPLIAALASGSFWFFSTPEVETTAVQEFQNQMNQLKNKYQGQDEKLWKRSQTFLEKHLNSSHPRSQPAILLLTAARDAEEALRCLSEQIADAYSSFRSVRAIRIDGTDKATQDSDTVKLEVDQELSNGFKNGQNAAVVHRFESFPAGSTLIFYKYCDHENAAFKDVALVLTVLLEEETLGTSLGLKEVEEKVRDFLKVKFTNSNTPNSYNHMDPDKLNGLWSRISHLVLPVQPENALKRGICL
# Chain of Fibroblast growth factor 10 (Homo sapiens) (O15520 whole entry, looked up): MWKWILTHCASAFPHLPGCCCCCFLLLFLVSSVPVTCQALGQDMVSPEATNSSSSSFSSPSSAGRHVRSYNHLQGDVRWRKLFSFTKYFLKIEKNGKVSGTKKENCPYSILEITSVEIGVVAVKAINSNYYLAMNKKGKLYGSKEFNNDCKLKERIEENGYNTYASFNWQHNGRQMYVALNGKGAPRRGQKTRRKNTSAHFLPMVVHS
# Chain of Dickkopf-related protein 1 (Homo sapiens) (O94907 whole entry, looked up): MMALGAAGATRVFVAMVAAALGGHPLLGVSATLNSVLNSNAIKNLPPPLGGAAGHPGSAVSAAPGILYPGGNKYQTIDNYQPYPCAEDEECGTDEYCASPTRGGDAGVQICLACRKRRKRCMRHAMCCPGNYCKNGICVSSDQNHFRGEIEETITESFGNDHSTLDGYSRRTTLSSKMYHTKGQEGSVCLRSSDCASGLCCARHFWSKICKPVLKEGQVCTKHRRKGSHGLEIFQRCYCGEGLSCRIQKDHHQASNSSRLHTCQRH
# Chain of Epidermal growth factor receptor (Homo sapiens) (P00533 whole entry, looked up): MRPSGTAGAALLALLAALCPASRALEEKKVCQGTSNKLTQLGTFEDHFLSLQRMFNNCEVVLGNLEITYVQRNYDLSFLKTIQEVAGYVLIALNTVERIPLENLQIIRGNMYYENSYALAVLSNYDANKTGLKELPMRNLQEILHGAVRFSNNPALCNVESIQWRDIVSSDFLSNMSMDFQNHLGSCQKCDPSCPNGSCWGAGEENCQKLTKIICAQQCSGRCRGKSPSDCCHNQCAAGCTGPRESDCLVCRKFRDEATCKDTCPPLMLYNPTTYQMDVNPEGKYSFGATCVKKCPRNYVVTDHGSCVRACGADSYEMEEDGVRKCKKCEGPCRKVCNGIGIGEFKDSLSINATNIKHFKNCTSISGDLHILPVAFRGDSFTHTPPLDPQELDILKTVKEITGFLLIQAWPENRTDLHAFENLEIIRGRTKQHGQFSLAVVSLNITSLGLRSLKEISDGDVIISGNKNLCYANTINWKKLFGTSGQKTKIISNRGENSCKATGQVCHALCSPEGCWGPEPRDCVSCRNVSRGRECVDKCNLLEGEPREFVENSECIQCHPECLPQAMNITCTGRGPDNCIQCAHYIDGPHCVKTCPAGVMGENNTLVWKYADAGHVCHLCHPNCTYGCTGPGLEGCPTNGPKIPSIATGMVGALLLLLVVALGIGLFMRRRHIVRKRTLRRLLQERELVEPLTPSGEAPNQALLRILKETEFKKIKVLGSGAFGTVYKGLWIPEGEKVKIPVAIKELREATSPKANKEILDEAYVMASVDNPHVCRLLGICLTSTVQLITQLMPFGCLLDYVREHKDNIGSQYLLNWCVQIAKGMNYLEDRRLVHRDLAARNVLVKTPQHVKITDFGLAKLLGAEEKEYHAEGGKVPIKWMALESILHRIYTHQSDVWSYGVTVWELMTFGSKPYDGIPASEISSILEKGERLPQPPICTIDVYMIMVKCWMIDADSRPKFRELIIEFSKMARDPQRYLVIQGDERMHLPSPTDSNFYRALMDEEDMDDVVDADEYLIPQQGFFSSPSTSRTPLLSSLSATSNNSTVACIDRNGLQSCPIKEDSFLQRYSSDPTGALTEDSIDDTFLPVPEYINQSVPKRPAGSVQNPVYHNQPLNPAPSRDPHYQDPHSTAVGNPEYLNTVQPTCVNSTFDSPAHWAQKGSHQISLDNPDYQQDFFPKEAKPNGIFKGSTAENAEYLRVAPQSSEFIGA
SMILES,composite z-score [1],composite z-score [2],composite z-score [3],z-score [4],composite z-score [5],composite z-score [6],composite z-score [7],composite z-score [8],composite z-score [9],composite z-score [10],composite z-score [11],z-score [12],composite z-score [13],composite z-score [14],composite z-score [15],composite z-score [16],composite z-score [17],composite z-score [18],composite z-score [19],composite z-score [20]
COCCn1c(C(=O)N(C)C)cc2c1C[C@H]1CN(C(=O)c3ccccc3)[C@@](Cc3ccc(OC)cc3)(C(=O)OC)[C@@H]21,0.816,0.785,1.34,-0.346 (inactive),0.26,0.22,0.0351,0.324,-0.745,1.21,1.38,-1.27,0.0756,0.572,0.25,0.0431,0.204,0.919,0.357,0.0924
O=C1O[C@@H](c2ccccc2)[C@@H](c2ccccc2)N2[C@@H](c3ccccc3OCCO)[C@]3(C(=O)Nc4ccc(C#CCCO)cc43)[C@@H](C(=O)NC[C@H](O)c3ccccc3)[C@H]12,1.69,1.93,1.51,-0.393 (inactive),0.428,-0.0642,0.249,1.35,0.172,1.41,1.49,-0.871,-0.274,2.34,0.953,0.489,-0.212,2.45,2.7,2.55
Cc1ccc(S[C@]2(C(=O)NCCCN(C)C)CC(=O)N(C3Cc4ccccc4C3)[C@@H]2c2ccc(CO)cc2I)cc1,1.58,0.182,0.932,-1.53 (inactive),-0.795,-0.719,-0.487,-0.335,-0.976,0.794,0.257,-2.83,-1.11,0.0811,-0.358,0.0792,0.207,-0.291,0.157,0.651
C=C(COC)C(=O)CC[C@H](OC(=O)c1cccnc1)c1ccc(OCCO)cc1,0.745,-0.163,-0.139,-0.319 (inactive),1.08,0.538,0.163,1.03,0.624,0.472,1.27,-0.345,0.65,-0.395,-1.33,-0.176,-0.379,-0.0762,2.53,0.994
C=CCC(OC(C)=O)[C@@H]1[C@@H](N(Cc2ccc(-c3cccc(C(F)(F)F)c3)o2)C(=O)c2ccc(-c3ccccc3)cc2)c2cc(OCCCO)ccc2N1C(=O)c1ccc2ccccc2c1 (stereo not given in full),0.194,-0.151,0.397,0.697 (inactive),0.225,0.099,0.1,0.695,0.15,1.22,-0.701,-0.514,0.27,0.0114,0.255,-0.119,0.0121,-0.399,0.33,0.0035
CCCCN1CC=CC23O[C@@H]4/C=C\CCCOC(=O)C4[C@H]2C(=O)N(C(CO)C(C)C)[C@@H]3C1=O (stereo not given in full),-0.459,-0.277,-0.179,0.558 (inactive),-0.138,-0.115,0.183,-0.436,0.323,1.21,-0.0052,-0.134,0.272,-0.11,-0.0085,-0.0482,0.0469,-0.51,0.0974,-0.838
CC(C)(C)OC(=O)CC[C@@]1(C(=O)NCCN2CCOCC2)N=C(c2ccc(OCCCO)cc2)O[C@@H]1c1ccccc1CN=[N+]=[N-],1.49,0.455,0.454,-0.268 (inactive),0.08,0.139,-0.088,-0.205,-0.45,0.67,1.02,-0.0116,-0.345,1.98,-0.0256,0.0219,-0.324,-0.481,0.462,0.519
